# A selection: hits, their analogues and other compounds. The true share with any hit is near 2.4%.
# D2 PAM-1 – positive allosteric modulators of human D2 dopamine receptor; P14416; HEK293 T-REx D2, calcium flux, EC20 dopamine potentiation; potentiation, % at 10 µM; 0.34% of 340,000 active;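 active = potentiation over 3 SD above the plate norm, cut at about 30% in these data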; note: 0% is about no effect
# Target sequence (P14416 whole entry, looked up): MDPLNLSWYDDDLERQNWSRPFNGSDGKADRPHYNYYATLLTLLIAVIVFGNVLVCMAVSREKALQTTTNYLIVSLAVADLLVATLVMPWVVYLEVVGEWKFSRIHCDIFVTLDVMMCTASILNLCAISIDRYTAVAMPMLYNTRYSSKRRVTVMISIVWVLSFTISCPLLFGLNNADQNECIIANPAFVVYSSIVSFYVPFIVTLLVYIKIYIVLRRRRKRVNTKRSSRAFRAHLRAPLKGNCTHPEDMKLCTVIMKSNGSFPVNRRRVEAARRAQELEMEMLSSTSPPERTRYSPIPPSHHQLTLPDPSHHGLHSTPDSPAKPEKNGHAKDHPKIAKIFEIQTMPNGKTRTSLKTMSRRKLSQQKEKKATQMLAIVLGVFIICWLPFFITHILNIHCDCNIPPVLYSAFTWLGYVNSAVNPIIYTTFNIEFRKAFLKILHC
#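 Calcium flux readout, no-wash dye, 1 read/s. Inducible HEK293 Trex D2 line, overnight 30 C. Compound alone 180 s (agonist flags), then EC20 dopamine, another 180 s to score potentiation.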
# D2 ag-1 – human D2 receptor agonism in beta-arrestin assay; activation, % (no concentration beside the values); AID 624465; 0.084% of 360,000 active; DiscoveRx PathHunter D2 beta-arrestin, luminescence, 90 min; 100% = 57 uM dopamine signal; in the data active = activation above about 40%; inconclusive = between about 15% and that limit
#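 DiscoveRx PathHunter D2 beta-arrestin cells (2,100/well) attached overnight, then compound-stimulated 90 min at 37 C in HBSS/10 mM HEPES/0.1% Tween-20 buffer; beta-galactosidase complementation read by luminescence after 1 h at ambient temperature. Dopamine 57 uM final (EC100) as control.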
# D2 PAM-2 – potentiates the human D2 dopamine receptor allosterically. 0.23% of 360,000 active. P14416. DiscoveRx D2 beta-arrestin cells, luminescence, 90 min; 100% = 57 uM dopamine signal. potentiation, % (no concentration beside the values); in the data active = potentiation above about 50%; inconclusive = mostly about 30% to 49%
#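 D2 cells co-treated with compound plus 50 nM dopamine (EC20) for 90 min at 37 deg C to detect potentiation. Beta-arrestin recruitment was read as enzyme-fragment luminescence after 1 h at ambient temperature. Full response was set by 57 uM dopamine.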
# D2 antagonist – antagonizes the human D2 dopamine receptor. inhibition, % at 10 µM. HEK293 TREx D2 cells, calcium flux, dopamine EC80. 2% of 340,000 active; in the data active = inhibition above about 30%; inactive = below that, where a call was filed; note: 0% is about no effect
#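 Compounds are added to dye-loaded, induced HEK293 T-REx cells coupled to calcium release via D2; after a 3 min kinetic read an EC80 dopamine stimulus is given and fluorescence is recorded for 3 more min.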
# D2 ag-2 – activates the human D2 dopamine receptor. HEK293 T-REx D2 cells, calcium flux agonist mode. activation, % at 2 µM. 0.53% of 340,000 active;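 active = activation over 3 SD above normal in the single-dose calcium agonist read, cut at about 30% in these data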; note: 0% is about no effect
#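 Calcium-flux readout, 1 cycle/sec over 180 s following compound pin transfer, in inducible HEK293 Trex D2 cells (force-coupled); dopamine controls included. Positive calcium responses during this window marked compounds as potential agonists.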
# * marks the source's active call; other numbers are inactive results; u = inconclusive; x = no result given.
SMILES,D2 PAM-1,D2 ag-1,D2 PAM-2,D2 antagonist,D2 ag-2
CCCNC(=O)C(Cc1ccc(Cl)cc1)NC(=O)c1ccc(-c2ccccc2)cc1 (stereo unspecified),-2,0,1,-2,0
N#C/C(=C\c1ccc(O)c(Br)c1)C(=O)NCc1ccccc1,14,-2,-5,69*,-1
Cc1ccc(C(=O)Nc2c(C)cc(-c3ccccc3)oc2=O)cc1,-6,-4,-8,31*,0
O=C(Cn1cccc1C(=O)c1ccccc1)NCCN1CCOCC1,-15,-2,-4,55*,1
CCOc1ccccc1NC(=O)C1=C(C)Nc2ncnn2C1c1ccc(C)o1 (stereo unspecified),-5,x,x,x,-1
COc1ccc2c(c1O)C(=O)c1ccccc1C2=O,-6,x,x,4,0
Cc1ccc(S(=O)(=O)N2CCCCC2)cc1NC(=O)CNC(C)c1ccc(Cl)c(Cl)c1 (stereo unspecified),-3,1,-29,-13,-1
O=C(Nc1ccc(F)cc1)NC1CCN(Cc2ccccc2)CC1,-22,-5,-13,53*,0
Cn1c(SCC(=O)NCCNC(=O)CSc2nnc(C(F)(F)F)n2C)nnc1C(F)(F)F,-16,-1,-14,33*,0
COc1ccc(C2CC(c3ccccc3)n3nnnc3N2)cc1 (stereo unspecified),4,-2,-6,-2,1
Clc1cccc(CNc2cc(-c3ccccc3)nc3nncn23)c1,2,x,x,x,0
COC(=O)CC(NS(=O)(=O)c1cccs1)c1ccc2c(c1)OCO2 (stereo unspecified),3,4,-7,14,0
CC(C)c1ccc(NC(=O)CN2C=NS(=O)(=O)c3ccccc32)cc1,-12,x,x,x,1
Cc1nn(-c2cccc(Cl)c2)c2nc(-c3cccnc3)cc(C(F)(F)F)c12,7,x,x,x,x
Cc1ccc(Cn2ncc3c(N4CCN(c5ccc(C)cc5)CC4)ncnc32)cc1,10,-1,13,0,-1
Cc1cc(OCC(=O)Nc2ccc(C(=O)OC3CCCCC3)cc2)cc(C)c1Cl,5,x,x,x,0
COc1ccc(C2c3ccc4ccccc4c3Oc3ncn(CCO)c(=N)c32)cc1OC (stereo unspecified),x,-1,4,x,x
Nc1ccccc1C(=O)NCc1ccc(Cl)cc1,1,2,8,30*,27
Cn1nc(C(F)(F)F)c(C#N)c1N1CCN(c2cccc(C(F)(F)F)c2)CC1,-19,-3,-29,43*,1
COc1ccc(CCNc2ccc(S(=O)(=O)N3CCN(C)CC3)cc2[N+](=O)[O-])cc1,3,-2,-5,65*,-1
CCOc1ccc(NC(=O)NCc2ccccn2)cc1,10,0,-1,6,1
O=C(c1ccc(CN2CCc3ccccc3C2)cc1)N1CCCCC1,-20,-2,-37,35*,14
COc1cc(CNC(=O)c2cc(-c3ccc(F)cc3OC)n[nH]2)cc(OC)c1,x,5,-13,x,x
COc1ccccc1CN1C[C@@H]2C[C@@H](C3=Cc4cc(Cl)ccc4OC3)N3CCC[C@@]23C1=O,6,-1,-2,31*,1
Cc1cc(C)c2nc(NNC(=O)c3cc(=O)c4ccccc4o3)sc2c1,-2,3,-5,11,1
SMILES,D2 PAM-1,D2 ag-1,D2 PAM-2,D2 antagonist,D2 ag-2
CCOC(=O)CSc1nc2sc3c(c2c(=O)[nH]1)CCCC3,0,1,-7,6,0
CSc1ccc(/C=N\Nc2nncn2N)cc1,2,43*,-3,4,0
COc1ccc(C(=O)NC(=S)Nc2ccccc2N2CCOCC2)cc1[N+](=O)[O-],18,-6,-34,39*,0
CC1CCN(CCCCOc2ccccc2-c2ccccc2)CC1,-21,3,-12,84*,1
Cc1cc(Cl)ccc1OCCCC(=O)OCC(N)=O,1,0,-6,-1,0
CCOC(=O)CCCSc1nnc(CCCCCN2C(=O)c3cccc4cccc(c34)C2=O)o1,8,-2,1,-1,0
Cc1cc(OCC(=O)OCC(=O)N2CCCCC2)ccc1Cl,x,-1,-5,x,x
CC(=O)COC(=O)C1CCN(S(=O)(=O)c2cc([N+](=O)[O-])ccc2Cl)CC1,-3,-2,14,-9,0
COCCNC(=O)C1(C)CCCN(C(=O)c2ccc(N(C)C)cc2)C1 (stereo unspecified),x,-3,-5,x,x
CC(C)(C)C(=O)n1nc(-c2ccccc2)oc1=O,-2,1,-27,31*,1
N#CCc1ccc(OC(=O)c2cccnc2Cl)cc1,x,-3,-1,x,x
CS(=O)(=O)N1N=C(c2cccs2)CC1c1ccccc1 (stereo unspecified),0,-3,-10,32*,0
Cc1ccc(C)c(S(=O)(=O)N2CCN(C(=O)Cn3cnc4c3c(=O)n(C)c(=O)n4C)CC2)c1,x,9,-10,x,x
CCN(CC)c1ccc2cc(C(=O)Nc3ccccn3)c(=O)oc2c1,5,0,0,2,39*
CC(=O)OC[C@H]1O[C@H](CCO/N=C(\C)CCN2CCCc3nc(C)c(C)cc32)C=C[C@@H]1OC(C)=O,-24,x,x,78*,65*
C=CCN(CC=C)Cc1c(C)[nH]c2c(C)c(C)ccc2c1=O,31*,-4,-6,6,0
O=C1C2CCCCN2C(=O)N1CCCCN1CCN(c2cccc(Cl)c2)CC1 (stereo unspecified),-17,4,-11,92*,3
COc1ccccc1N1CCN(Cc2ccc(-c3ccccc3[N+](=O)[O-])o2)CC1,-25,-1,-77,86*,-1
C=CCc1ccc(OCCOCCOc2ccc(C)cc2[N+](=O)[O-])c(OC)c1,13,-2,-15,-21,0
CCOc1ccccc1NC(=O)Cn1c(=O)n(Cc2ccco2)c(=O)c2cccnc21,8,x,x,x,-1
CC(C)N1CCc2c(sc(N)c2C#N)C1,-10,1,-8,-12,2
CCOC(=O)c1ccc(N2C(=O)CC(NC3CCN(C(=O)c4ccc(F)cc4)CC3)C2=O)cc1 (stereo unspecified),1,-2,-13,-6,0
O=C(NC1=NCCS1)c1cc(-c2cccnc2)nc2ccccc12,-2,-2,0,33*,1
CN(C(=O)CSCC(=O)Nc1ccc(Cl)cc1)C1CCCCC1,x,1,-8,x,x
CCOC(=O)c1c(NC(=O)c2cc(=O)c3cc(Cl)ccc3o2)sc(C)c1C,-4,x,x,x,0
CCN(CCCNC(=O)c1nn(-c2ccc(OC)c(Cl)c2)c(=O)c2c1c1ccccc1n2C)c1ccccc1,-4,x,x,x,-1
O=C(CN1CCN(Cc2ccccc2Cl)C1=O)NC1CCCCCCC1,0,-1,5,31*,-2

# Screening results: PubChem, National Center for Advancing Translational Sciences (NCATS)
